The panel holds about 83,000 compounds, 20% with a hit somewhere; the sample as a whole holds those more often.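 Results are percent growth after 48 hours of single-concentration exposure. 100 means growth as in untreated cells, lower positive values show inhibition; negative values down to -100 show cell death.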 A number with no mark means an inactive call. The source made the active and inactive calls. Rule for the calls: active = growth percent below 10; inactive = the rest.
Tests used:
Experiment in all cases: NCI-60 one-dose screen, 48 h (100 = growth as untreated, 0 = no growth, -100 = all killed)
Conditions in all cases: 10 µM unless noted
[1] = system: SR leukemia
[2] = system: RPMI-8226 leukemia
[3] = system: OVCAR-8 ovarian
[4] = system: OVCAR-5 ovarian
[5] = system: OVCAR-4 ovarian
[6] = system: SK-OV-3 ovarian
[7] = system: IGROV1 ovarian
[8] = system: OVCAR-3 ovarian
[9] = system: HS 578T breast
[10] = system: NCI/ADR-RES ovarian

Row | SMILES | growth [1] | growth [2] | growth [3] | growth [4] | growth [5] | growth [6] | growth [7] | growth [8] | growth [9] | growth [10]
1 | C#COc1cccc(Nc2ncnc3ncc(NC(=O)CCl)cc23)c1 | 16.2% [6.25 µM] | 52.9% [6.25 µM] | 10.3% [6.25 µM] | 31.5% [6.25 µM] | 32.6% [6.25 µM] | 53.1% [6.25 µM] | -42.4% [6.25 µM] (active) | -56.4% [6.25 µM] (active) | 43.4% [6.25 µM] | 12% [6.25 µM]
2 | CN(C)CCCC1(c2ccc(F)cc2)OCc2cc(-c3cncc4ccccc34)ccc21 (stereo not given) | -3.26% (active) | 35.3% | 62.7% | 70.5% | 43.9% | 59.6% | 22.1% | 47% | 27.5% | 67%
3 | N=C(N)c1ccc(-c2ccc(-c3ccc(F)cc3)o2)o1 | -8.15% (active) | -2.26% (active) | 5% (active) | 58.4% | 62% | 28.1% | 44.9% | 7.31% (active) | 30.5% | 22.6%
4 | CC(C)c1ccc(NC(=O)Nc2ccc(NC(=O)CCCC(=O)NOCc3ccccc3)cc2)cc1 | 73.4% | 91.1% | 96.7% | 89.2% | 89.2% | 97.4% | 91.5% | 94% | 85.7% | 99.1%
5 | CN([O-])c1nc(N(C)[O-])nc(N2CCOCC2)n1.CN([O-])c1nc(N(C)[OH2+])nc(N2CCOCC2)n1.[Fe+3] | 67.3% [100 µM] | 81% [100 µM] | 85.6% [100 µM] | 110% [100 µM] | 120% [100 µM] | 110% [100 µM] | 112% [100 µM] | 60% [100 µM] | 98.2% [100 µM] | 104% [100 µM]
6 | C=C1C(=O)O[C@H]2[C@H]1CC/C(COC(=O)CSCCSCC(=O)OC/C1=C/CC[C@@]3(C)O[C@H]3[C@H]3OC(=O)C(=C)[C@@H]3CC1)=C\CC[C@@]1(C)O[C@@H]21 | -22.6% (active) | -29.7% (active) | 4.46% (active) | 21.8% | 40.4% | 89.3% | -9.6% (active) | -12.1% (active) | 32.6% | 59.5%
7 | O=c1c2cc(-c3ccccc3)sc2nc2sc(-c3ccccc3)nn12 | 99.1% | 92.4% | 104% | 115% | 105% | 108% | 109% | 108% | 96% | 107%
8 | CC1(C)CC[C@]2(c3nnc(-c4ccncc4)o3)CC[C@H]3C(=CC[C@H]4[C@@]3(C)CC[C@H]3C(C)(C)C(=O)CC[C@]43C)[C@@H]2C1 | 17% | 19.2% | 86.9% | 96.1% | 70.1% | 82.9% | 71.9% | 45% | 82.4% | 82%
9 | Cc1ccc(-c2cc(-c3ccc(Cl)cc3)nc(NC(=O)c3cccnc3)n2)cc1 | 89.1% | 86.3% | 103% | 102% | 100% | 109% | 102% | 115% | 103% | 104%
10 | CCCCC(=O)c1ccco1 | 98.2% | 85.1% | 98.9% | 84.7% | 97.3% | 89.1% | 91.1% | 104% | 95.2% | 93.3%
11 | C=C1C(=O)O[C@H]2[C@H]1CC/C(COC(=O)N[C@H]1C[C@H](O[C@H]3C[C@](O)(C(=O)CO)Cc4c(O)c5c(c(O)c43)C(=O)c3c(OC)cccc3C5=O)O[C@@H](C)[C@H]1O)=C\CC[C@@]1(C)O[C@@H]21 | 5.44% (active) | -24.2% (active) | 66% | 96.4% | 62.5% | 107% | 56.7% | -8.47% (active) | 73% | 100%
12 | Cc1ccc(Sc2oc(-c3ccc(C)cc3)nc2[P+](c2ccccc2)(c2ccccc2)c2ccccc2)cc1 | -18.8% (active) | -37.6% (active) | 5.45% (active) | 7.79% (active) | -3.08% (active) | -3.38% (active) | -74.4% (active) | -3.45% (active) | -8.27% (active) | 1.73% (active)
13 | O=C1/C(=C\c2cn(-c3ccccc3)nc2-c2ccc(-c3cccs3)cc2)CCc2ccccc21 | 15.9% | 52.2% | 82.5% | 94.9% | 75.1% | 86.7% | 56.5% | 47.3% | 81.8% | 35.5%
14 | O=C(CN1C(=O)CCC1=O)Nc1ncc(Cc2ccc(F)cc2)s1 | 99.9% | 105% | 107% | 97.3% | 101% | 110% | 101% | 103% | 101% | 100%
15 | Cn1c(=O)c2c(nc(NC3=NS(=O)(=O)c4ccccc43)n2CC(=O)N2CCc3ccccc32)n(C)c1=O | 124% | 108% | 98.9% | 101% | 107% | 101% | 94.7% | 110% | 97% | 91.8%
16 | Cc1ccc(-c2nn(-c3ccccc3)cc2C=C2C(=O)ON=C2C(C)C)cc1 | -23.5% (active) | -23.1% (active) | 59.7% | 104% | 85.4% | 110% | 54.7% | 87.7% | 56.4% | 96.4%
17 | Cc1nc(N2CCOCC2)sc1S(N)(=O)=O | 98.3% | 102% | 103% | 96.5% | 112% | 102% | 99.4% | 102% | 100% | 102%
18 | CCC(C)N(c1ccc(Cl)cc1)c1nc(-c2ccc(Br)cc2)cs1 (stereo not given) | 83.5% | 82.8% | 96.7% | 103% | 96.5% | 92.5% | 82.1% | 107% | 91.3% | 102%
19 | Fc1cc2c(cc1Cl)N(c1ncnc3ccc(-c4cnc5[nH]ncc5c4)cc13)CC2 | 57.1% | 60.3% | 60.9% | 38.4% | 66.4% | 50.8% | 13.2% | 60.4% | 25.9% | 65.2%
20 | N#C/C(=C\c1ccc(-c2ccc(Cl)cc2)o1)C(=O)Nc1ncc(Cc2ccc(Cl)cc2)s1 | 8.8% (active) | 85.2% | 8.41% (active) | 29.7% | -56.9% (active) | 58.9% | 28.3% | -49.8% (active) | 25.6% | 26.2%
21 | CC1(C)CC[C@]2(C(=O)O)CC[C@]3(C)C(=CC[C@@H]4[C@@]5(C)C/C(=C/O)C(=O)C(C)(C)[C@@H]5CC[C@]43C)[C@@H]2C1 | 36.3% | 13.2% | 29.3% | 81.4% | 63% | 89.8% | 31.4% | 21% | 74.1% | 38.8%
22 | CO/N=C(/C)c1ccc(NC(=O)CSc2nnc(-c3ccncc3)n2-c2ccccc2)cc1 | 99.6% | 80.8% | 1.47% (active) | 79.5% | -30.7% (active) | 24.1% | 33.4% | 29.3% | -0.835% (active) | 0.0208% (active)
23 | CC1=Nc2cnc(Nc3ccc(OCCN4CCCC4)cc3)nc2Nc2ccccc21 | 58.1% | 78% | 80.6% | 74% | 62.9% | 43.8% | 23.1% | 76.4% | 41.5% | 82.7%
24 | Cc1nnc(NC(=O)c2nc(S(=O)(=O)Cc3ccc(F)cc3)ncc2Cl)s1 | 1.43% (active) | 37% | 56.4% | 85.6% | 101% | 101% | 91.1% | 21.8% | 93.1% | 93%
25 | COc1ccc(-c2nc3c(c(-c4ccccc4)nn3-c3ccccc3)c(-c3ccc(N4CCN(C)CC4)cc3)c2C#N)cc1 | 63.3% | 87.4% | 93.7% | 104% | 107% | 109% | 93.8% | 103% | 100% | 93%
26 | COc1cc(CNC(=O)/C=C/C=C/c2ccc3c(c2)OCO3)ccc1OCc1cn(-c2ccc(C)c(C)c2)nn1 | 81.5% | 86.3% | 71.3% | 104% | 46.7% | 86.5% | 76.1% | 82.8% | 91.4% | 80.5%

Source: PubChem BioAssay (NCI)
